The list is not random: actives were taken first. Their share in the collection is about 17%.
ClpP mod: qHTS Assay for Activators of ClpP; purified B. subtilis ClpP, FRET peptide cleavage, 20 min; 1.9% of 340,000 active; ATP-dependent Clp protease proteolytic subunit (Bacillus subtilis (strain 168)), P80244; Potency, µM (series often up to 57.5 µM), without a hit: at the top dose activity change, negative = active; AID 651965, 2013; active = well fitted falling curve with a large enough effect; inconclusive = small, poorly fitted or top-dose-only effect; inactive = no such curve, though single readings can be large or run the other way; also: the source files actives as falling curves though it sought activators and does not explain the sign; nearly all actives have a fitted effect of over 65% in size
Target sequence (P80244 whole entry, looked up): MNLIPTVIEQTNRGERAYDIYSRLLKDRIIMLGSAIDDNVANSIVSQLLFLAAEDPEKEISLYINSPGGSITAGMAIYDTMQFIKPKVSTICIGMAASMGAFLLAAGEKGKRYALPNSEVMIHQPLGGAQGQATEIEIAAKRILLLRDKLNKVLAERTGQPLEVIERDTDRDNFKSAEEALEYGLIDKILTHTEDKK
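ClpP 10 microg/mL final, pH 8 Tris/KCl buffer with BSA, glycerol, Tween-20; compound pinned in; FRET-FV substrate; RT 20 min; Ex320/Em430; ΔFRET vs ADEP 5.8 microM, DMSO, no enzyme.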
TDP1 cell CPT: DT40-hTDP1 cell growth loss with CPT. chicken DT40 Tdp1-/-;hTDP1 cells + 20 nM CPT, ATP luminescence, 48 h. Potency, µM (titrated, usually from 46.2 µM), for inactives: at the top dose activity change, negative = growth inhibition, most hits filed as inhibitors. 12% of 420,000 active. AID 686979; also: % is scaled to controls: 0 for no effect and ±100 for the full control effect; nearly all actives have a fitted effect of over 55% in size
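Cell growth measured by CellTiter-Glo luminescence after a minimum 48 h, 37 C compound exposure with 20 nM CPT in Tdp1-knockout DT40 cells stably expressing hTDP1, seeded 400/well; qHTS titration format.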
DT40 TDP1 no CPT: qHTS for Inhibitors of human tyrosyl-DNA phosphodiesterase 1 (TDP1): qHTS in cells in absence of CPT | DT40 Tdp1-/- hTDP1 cells, no CPT, ATP luminescence, 48 h | Potency, µM (series often up to 46.2 µM), for the others: top-dose activity change, negative = growth inhibition, usual class: inhibitors | 15% of 420,000 active; also: % is scaled to controls: 0 for no effect and ±100 for the full control effect; nearly all actives have a fitted effect of over 55% in size
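No-CPT arm: Tdp1-/-;hTDP1 DT40 cells (400/well) plus compounds, incubated ≥48 hr at 37 °C. Readout CellTiter-Glo luminescence.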
TDP1 inh: inhibitors of human tyrosyl-DNA phosphodiesterase TDP1. Q9NUW8. recombinant TDP1, AlphaScreen DNA substrate cleavage. Potency, µM (doses to about 130 µM), for inactives: at the highest dose activity change, negative = inhibition, usual class: inhibitors. 0.28% of 350,000 active; also: % is scaled to controls: 0 for no effect and ±100 for the full control effect; nearly all actives have a fitted effect of over 40% in size
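Compounds were preincubated with Tdp1 (1 nM final) for 15 min at room temperature before substrate (15 nM final) started a 5 min reaction; beads (10 ug/ml final) were then added for 10 min before AlphaScreen detection.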
Numbers without * were called inactive; ! = repeats disagree; [ ] = remark or other dose. Unless noted, calls follow the shape of the dose curve; as a rule, active = well fitted curve in the direction sought with a large enough effect; inconclusive = small, poorly fitted or top-dose-only effect, or another doubt; inactive = no such curve, though single readings can be large; an effect the other way counts as inactive or inconclusive. Potency is read from the fitted curve at half-maximal effect.

What do the screens show for `COc1cc(NC(=O)CNC(c2ccccc2)c2ccccc2)cc(OC)c1OC`?
ClpP mod: -13.3%; TDP1 cell CPT: 25.9µM*; DT40 TDP1 no CPT: 20.6µM*

What do the screens show for `O=C(CN1CCC(n2nnc3cc(C(F)(F)F)ccc32)CC1)Nc1ccc2c(c1)CCC2`?
ClpP mod: -4.1%; TDP1 cell CPT: inconclusive; DT40 TDP1 no CPT: 20.6µM*; TDP1 inh: -1.1%

What do the screens show for `COc1ccc(C(CNC(=O)C(C)Sc2ccccc2)N2CCOCC2)cc1` (configuration not stated)?
TDP1 cell CPT: -11.2%; DT40 TDP1 no CPT: -3.2%

How did c1ccc(Nc2nc(N3CCOCC3)nc(N3CCOCC3)n2)cc1 do in these assays?
ClpP mod: -1.0%; TDP1 cell CPT: 16.4µM*; DT40 TDP1 no CPT: 16.4µM*; TDP1 inh: 5.2%

What do the screens show for `Cc1c(C(=O)Nc2cccc(F)c2)sc2nc(-c3cc4ccccc4oc3=O)[nH]c(=O)c12`?
ClpP mod: 0.3%; TDP1 cell CPT: 23.1µM*; DT40 TDP1 no CPT: inconclusive; TDP1 inh: 6.5%

How did Cc1ccc(CSc2nc3c(c(=O)[nH]2)C(c2cccc(F)c2F)CC(=O)N3)cc1 (configuration not stated) do in these assays?
ClpP mod: 0.4%; TDP1 cell CPT: 14.6µM*; DT40 TDP1 no CPT: inconclusive; TDP1 inh: 2.6%

How did COc1ccc(C(=O)N/C(=C/c2cccs2)c2nc3ccccc3[nH]2)cc1OC do in these assays?
ClpP mod: -25.3%; TDP1 cell CPT: inconclusive; DT40 TDP1 no CPT: inconclusive; TDP1 inh: 5.4%

Results for CCOP(=O)(OCC)C(NC(=O)Nc1ccc(Cl)c(Cl)c1)C(N)=O (configuration not stated) ?
ClpP mod: 15.8µM*; TDP1 cell CPT: 0.5%; DT40 TDP1 no CPT: -4.5%; TDP1 inh: 2.7%

Results for C[C@H]1CN([C@@H](C)CO)C(=O)Cc2cc(NC(=O)CCN3CCOCC3)ccc2O[C@@H]1CN(C)Cc1ccc(Oc2ccccc2)cc1 ?
ClpP mod: -3.6%; TDP1 cell CPT: 23.1µM*; DT40 TDP1 no CPT: 23.1µM*; TDP1 inh: 4.6%

Results for Cc1cccc(S(=O)(=O)NCCC(=O)OCC(=O)Nc2ccc(C#N)cc2)c1 ?
ClpP mod: 0.7%; TDP1 cell CPT: -7.1%; DT40 TDP1 no CPT: -22.3%; TDP1 inh: 4.5%

How did CCCCOCCCNC(=O)C[C@@H]1C[C@@]2(C(=O)OC)CC(C)(C)CC=C2N(Cc2ccccc2)C1=O do in these assays?
ClpP mod: 1.8%; TDP1 cell CPT: 20.6µM*; DT40 TDP1 no CPT: inconclusive

What do the screens show for `COc1ccc(N2CCN(CCCNC(=O)c3cnn(-c4ccc(C)cc4)c3-n3cccc3)CC2)cc1`?
ClpP mod: -1.2%; TDP1 cell CPT: 5.8µM*; DT40 TDP1 no CPT: 5.17µM*; TDP1 inh: 5.6%

How did O=C(NCc1ccccc1Cl)C(=O)c1cn(CC(=O)N2CCOCC2)c2ccccc12 do in these assays?
TDP1 cell CPT: -17.6%; DT40 TDP1 no CPT: inconclusive; TDP1 inh: 4.9%

How did C[C@@H](CSc1ccccc1)CN1CC[C@H](O)CCC1=O do in these assays?
ClpP mod: -3.3%; TDP1 cell CPT: inconclusive; DT40 TDP1 no CPT: -9.0%

How did CSc1cccc(NC(=S)N(CCCN2CCCC2)Cc2cccs2)c1 do in these assays?
TDP1 cell CPT: inconclusive; DT40 TDP1 no CPT: inconclusive; TDP1 inh: 4.9%

What do the screens show for `O=C(NCCN1CCC(n2c(=O)[nH]c3ccccc32)CC1)N1c2ccccc2Sc2ccccc21`?
ClpP mod: 1.2%; TDP1 cell CPT: inconclusive; DT40 TDP1 no CPT: 16.4µM*

How did O=C1CCN(Cc2ccccc2)CCN1[C@H](COc1ccccc1)Cc1ccccc1 do in these assays?
ClpP mod: -0.3%; TDP1 cell CPT: 20.6µM*; DT40 TDP1 no CPT: 20.6µM*

How did CCOc1ccc(S(=O)(=O)N2CCCCC2)cc1NC(=O)Cc1ccc(OC)cc1 do in these assays?
ClpP mod: 0.5%; TDP1 cell CPT: inconclusive; DT40 TDP1 no CPT: inconclusive

How did COc1ccc(S(=O)(=O)N(C)C[C@@H]2Oc3cc(C#CC4CCCCC4)ccc3S(=O)(=O)N([C@@H](C)CO)C[C@@H]2C)cc1 do in these assays?
ClpP mod: -5.9%; TDP1 cell CPT: 18.4µM*; DT40 TDP1 no CPT: 18.4µM*

What do the screens show for `O=C(O)c1cccc(Nc2nc3ccccc3nc2NS(=O)(=O)c2ccc(F)cc2)c1`?
ClpP mod: -19.8%; TDP1 cell CPT: 1.3%; DT40 TDP1 no CPT: 6.0%; TDP1 inh: 1.7%

Results for CCOc1ccccc1C(=O)N/N=C/c1ccoc1 ?
ClpP mod: -2.4%; TDP1 cell CPT: 6.7%; DT40 TDP1 no CPT: 19.8%; TDP1 inh: 50.1µM*

What do the screens show for `Cc1sc2ncnc(N3CCN(Cc4ccccc4)CC3)c2c1-c1ccccc1`?
ClpP mod: -3.1%; TDP1 cell CPT: inconclusive; DT40 TDP1 no CPT: inconclusive; TDP1 inh: 8.4%

Results for O=C(N1CCN(c2ccccc2F)CC1)C12CC3CC(CC(C3)C1)C2 ?
ClpP mod: 1.4%; TDP1 cell CPT: inconclusive; DT40 TDP1 no CPT: inconclusive; TDP1 inh: -8.2%

Results for COc1ccc(N2CCN(S(=O)(=O)c3ccc(C4CCCCC4)cc3)CC2)cc1 ?
ClpP mod: -0.2%; TDP1 inh: 7.1%

What do the screens show for `O=c1cc(N2CCCCC2)c(-c2ccccc2)nn1Cc1ccc(Cl)cc1`?
ClpP mod: -3.4%; TDP1 cell CPT: inconclusive; DT40 TDP1 no CPT: inconclusive; TDP1 inh: -0.5%

How did CCOc1ccc2[nH]c(=O)c(CN(Cc3ccccc3OC)C(=O)c3ccccc3)cc2c1 do in these assays?
ClpP mod: 31.6µM*; TDP1 cell CPT: 6.51µM*; DT40 TDP1 no CPT: 3.26µM*; TDP1 inh: 6.8%

How did O=Nc1ccc2oc(=O)ccc2c1 do in these assays?
TDP1 inh: 23.2%[56.1 µM]

How did COc1ccc2c(c1)OC(C)CN(CCNC(=O)c1cccc(N3CCNC3=O)c1)C2 (configuration not stated) do in these assays?
TDP1 cell CPT: 27.9%[9.04 µM]; DT40 TDP1 no CPT: -22.2%

What do the screens show for `Cc1ccc(C(=O)NCC(=O)NC23CC4CC(CC(C4)C2)C3)cc1`?
ClpP mod: -4.6%; TDP1 cell CPT: -3.2%; DT40 TDP1 no CPT: 2.9%; TDP1 inh: 4.1%

How did COc1cc2c(cc1OC)-c1cc(NC3CCCCCCC3)nc(=O)n1CC2 do in these assays?
ClpP mod: inconclusive; TDP1 cell CPT: inconclusive; DT40 TDP1 no CPT: -28.0%; TDP1 inh: 5.8%

From PubChem
